Sm TGR block = inhibitors of Schistosoma mansoni thioredoxin glutathione reductase; purified TGR, DTNB reduction, TNB absorbance 405 nm; Potency, µM (top dose mostly 114 µM), for the others: at the top dose activity change, negative = inhibition, usual class: inhibitors; actives 3% (n = 360,000); AID 485364; also: nearly all actives have a fitted effect of over 60% in size
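Kinetic colorimetric format: TGR-catalysed, NADPH-driven DTNB reduction monitored via TNB absorbance. Enzyme dispensed at 20 nM; compound exposure 15 min at room temperature before reaction start.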
LmPK inh = blocks Leishmania mexicana pyruvate kinase activity | purified LmPK, Kinase-Glo ATP luminescence, 1 h | Potency, µM (doses to about 57.5 µM), inactives show at the top dose activity change, negative = inhibition, hits mostly inhibitors | actives 0.37% (n = 290,000)
Target sequence (Q27686 whole entry, looked up): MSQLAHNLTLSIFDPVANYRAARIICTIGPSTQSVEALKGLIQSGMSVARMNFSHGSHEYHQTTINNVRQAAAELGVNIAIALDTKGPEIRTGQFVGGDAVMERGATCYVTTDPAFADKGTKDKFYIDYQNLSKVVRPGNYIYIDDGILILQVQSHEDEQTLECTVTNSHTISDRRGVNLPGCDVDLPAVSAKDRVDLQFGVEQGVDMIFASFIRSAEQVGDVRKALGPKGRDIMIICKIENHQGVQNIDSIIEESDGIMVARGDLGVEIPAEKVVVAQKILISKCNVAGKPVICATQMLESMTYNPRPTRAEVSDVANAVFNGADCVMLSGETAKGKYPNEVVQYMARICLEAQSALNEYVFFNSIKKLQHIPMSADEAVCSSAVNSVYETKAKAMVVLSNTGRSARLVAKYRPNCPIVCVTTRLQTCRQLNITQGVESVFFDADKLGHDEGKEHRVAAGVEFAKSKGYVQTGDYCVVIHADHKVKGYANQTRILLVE
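qHTS format; LmPK 0.1 nM; substrates PEP 0.5 mM and ADP 0.1 mM. One-hour room-temperature incubation, then coupled luciferase luminescence; 0.5 nM enzyme wells mark activation.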
RE007 growth inh = less growth of the S. pombe RE007 Vpr strain; actives 0.21% (n = 360,000); Potency, µM (doses to about 92.2 µM), without a hit: at the top dose activity change, negative = less growth, usual class: inhibitors; AID 651644; S. pombe RE007 Vpr strain, BacTiter-Glo ATP luminescence, 24 h; active = well fitted falling curve with a large enough effect; inconclusive = small, poorly fitted or top-dose-only effect; inactive = no such curve, though single readings can be large or run the other way; also: nearly all actives have a fitted effect of over 50% in size
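Fission yeast RE007 carrying one integrated HIV-1 vpr copy, seeded at OD 0.01 in PMG+AL medium with 23 nL pinned compound. Grown 24 h at 30 degrees; viability read by BacTiter-Glo luminescence after 5 min.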
AMA1-RON2 inh = AMA1-RON2 (P. falciparum) interaction inhibition; AlphaScreen AMA1-biotinylated RON2 peptide binding; Potency, µM (titrated, usually from 58.2 µM), inactives show at the highest dose activity change, negative = inhibition, hits mostly inhibitors; actives 0.2% (n = 360,000); AID 720542;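 also: 0% = vehicle wells and -100% = peptide control; nearly all actives have a fitted effect of over 45% in size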
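AMA1 (3D7) with his tag at 25 nM final met compounds first, then biotinylated RON2 peptide at 25 nM; detection used donor plus acceptor beads, 10 µg/mL apiece, read by AlphaScreen after 30 min at room temperature.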
TbPYK inhibitor = inhibitors of Trypanosoma brucei pyruvate kinase; AID 624173; TbPYK enzyme, Kinase-Glo Plus ATP luminescence, 45 min; actives 0.12% (n = 410,000); Q57TT1; Potency, µM (series often up to 76.8 µM), without a hit: top-dose activity, negative = inhibition, actives largely listed as inhibitors; also: nearly all actives have a fitted effect of over 50% in size
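Enzyme and substrate buffer are dispensed first and compound is pin-transferred. ADP at 130 uM final then starts the reaction, which runs 45 min at room temperature. Detection reagent is added for 10 min before luminescence is imaged.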
The depositor's hits bear a star; ? = inconclusive; . = not tested or not shown; [ ] = another dose, or the depositor's remark. Shown are actives, neighbours in structure and some others; about 3.2% of the full set was active somewhere. Unless noted, calls follow the shape of the dose curve; as a rule, active = well fitted curve in the direction sought with a large enough effect; inconclusive = small, poorly fitted or top-dose-only effect, or another doubt; inactive = no such curve, though single readings can be large; an effect the other way counts as inactive or inconclusive. Unless noted, % is scaled to controls: 0 for no effect and ±100 for the full control effect; potency is read from the fitted curve at half-maximal effect.

SMILES | Sm TGR block | LmPK inh | RE007 growth inh | AMA1-RON2 inh | TbPYK inhibitor
Oc1cccc(Nc2ccccc2)c1 | 0.0% | . | 2.8% | -0.4% | -11.3%
COc1cc(C(=O)NC(=S)Nc2ccccc2N2CCOCC2)cc(OC)c1OC | 25.1µM* | ? | 1.7% | 25.5% | 10.0%
Cc1ccccc1CN1C(=O)C(C)S/C1=N/N=C/c1ccco1 (centres undefined) | 25.1µM* | 5.2% | -16.6% | -22.1% | -9.7%
O=C(NC(=S)Nc1ccccc1Cl)C1CC1 | 44.7µM* | -4.0% | -16.4% | -10.0% | 6.1%
CCC(Sc1nc2c(sc3ccccc32)c(=O)n1CCCC(=O)NC1CCCC1)C(=O)Nc1cccc(OC)c1 (centres undefined) | 1.0% | . | . | . | 4.1%
COc1ccc(-c2cc3ccc(OC)cc3cn2)cc1 | 15.8µM* | . | -16.6% | 5.0% | -4.0%
CCCCN(C)Cc1c(C(=O)N2CCc3ccccc3C2)nc2ccc(Cl)cn12 | 44.7µM* | -5.0% | -12.3% | -11.6% | 4.2%
O=c1c(Cl)c(Cl)cnn1Cc1nnc(-c2ccccc2Br)o1 | 6.31µM* | 10.0% | 4.4% | 5.9% | 3.6%
CCn1nc(C)cc1C(=O)Sc1ccc(C)cc1 | 17.8µM* | -6.0% | -9.7% | 11.0% | 1.2%
CCCCOc1nc(N2CCOCC2)nc(C)c1[N+](=O)[O-] | -25.1% | 0.3% | -1.8% | -1.5% | -1.1%
Cc1ccc(S(=O)(=O)c2nc(-c3ccco3)oc2SCC(N)=O)cc1 | 39.8µM* | 6.0% | 8.2% | -11.2% | -1.7%
N#CC(=C1CCCC1)c1nc(-c2ccccc2)cs1 | ? | -11.1% | -23.6% | 50.4% | -2.0%
O=c1c2cc(F)ccc2sn1-c1ccc(F)cc1 | -22.6% | . | 11.2µM* | 9.0% | 8.91µM*
COc1ccccc1Cc1nc2ccccc2nc1SCC(=O)N1CCC(C)CC1 | -4.2% | . | . | . | -0.7%
COc1ccc2c(CNCc3ccco3)c(C(=O)O)n(Cc3cccc(F)c3)c2c1 | -0.7% | . | . | . | -12.4%
COc1ccc(OC)c(-n2c(-c3cccc(S(=O)(=O)N(C)C)c3)n[nH]c2=S)c1 | 6.3% | ? | 6.6% | 5.4% | -29.4%
CC(=O)[C@@H]1[C@@H]2C(=O)N(Cc3ccccc3)C(=O)[C@@H]2C2c3ccccc3C=CN21 (some centres undefined) | 44.7µM* | 5.2% | 13.6% | 33.5% | -1.7%
Cc1cccc2c1=NC(=O)/C(=C/c1c(O)[nH]c(=O)[nH]c1=O)C=2 | 35.5µM* | 0.1% | 10.4% | -5.7%[2.32 µM] | ?
O=C1NC(=O)N(c2ccc(F)cc2)C(=O)/C1=C/c1ccc(N2CCOCC2)cc1 | 1.2% | -1.9% | 3.2% | 18.9% | ?
COc1ccc(/C=C/C(=O)Nc2nc3n(n2)C(c2ccc(F)cc2)C=C(c2ccccc2)N3)cc1 (centres undefined) | -7.3% | . | . | . | -7.9%
O=C(Nc1cccc(-c2nc3ncccc3o2)c1)c1ccc(-c2cccc(Cl)c2Cl)o1 | ? | . | . | . | -5.4%
Cc1nn(C)c2c1c(C(F)(F)F)cc(=O)n2CC(=O)NCc1ccccc1Cl | 2.4% | . | . | . | 4.8%
CNC(=O)C1CCC(Cn2c(=O)c3sccc3n(CC(=O)NCc3ccccc3)c2=O)CC1 (centres undefined) | -2.6% | . | . | . | 1.7%
Cc1ccc(S(=O)(=O)c2cc3c(=O)n4ccccc4nc3n(CCCN3CCOCC3)c2=N)cc1C | 2.1% | -1.0% | -10.1% | -2.0% | -0.5%
COc1ccc2c(c1)CCc1c(C(=O)Nc3ccc(F)c(Cl)c3)noc1-2 | 6.8% | . | . | . | 1.6%
SMILES | Sm TGR block | LmPK inh | RE007 growth inh | AMA1-RON2 inh | TbPYK inhibitor
OC1(c2ccc(Br)cc2)CCNCC1 | 50.1µM* | 1.4% | 1.0% | -19.8% | -3.5%
CC(=O)c1cccc(N(C(=O)Cn2nnc3ccccc32)C(C(=O)NCc2ccccc2)c2ccc(F)cc2)c1 (centres undefined) | -4.5% | . | . | . | 4.1%
COc1ccc([N+](=O)[O-])cc1NC(=O)C(C)OC(=O)Cc1ccc(OC)c(OC)c1 (centres undefined) | . | . | 1.4% | -6.9%[11.6 µM] | 0.7%
CC(/C=C/c1ccco1)=N/NC(=O)c1ccccc1Cl | 22.4µM* | 0.1% | -9.4% | 66.3% | -0.6%
CC(=O)NS(=O)(=O)c1ccc(NC(=O)/C=C/c2ccco2)cc1 | 3.55µM* | 3.1% | 24.7% | -4.0% | -3.4%
Cc1ccc(/C=C2\C(=O)NC(=S)N(c3ccccc3F)C2=O)s1 | 7.94µM* | 7.8% | -1.0% | 13.5% | 31.6µM*
CCOC(=O)COc1ccc2c(C)c(CCN(CC)CC)c(=O)oc2c1 | . | . | . | . | 21.5%
CCCCOc1ccccc1NC(=O)C=C(C)C | -27.2% | -12.8% | -14.9% | 4.0% | 0.0%
Cc1ccc(S(=O)(=O)CNC(=S)c2ccc3ccccc3c2)cc1 | 3.16µM* | 11.8% | -1.7% | -17.5% | -11.2%
COc1ccc(CC2C(=O)NC(=O)NC2=O)c(OC)c1 | 50.1µM* | 5.4% | -3.6% | 5.3% | -6.1%
CC(=O)c1ccc(OCc2cc(C(=O)N3CCC[C@H]3CO)no2)cc1 | 50.1µM* | -4.7% | 5.5% | -4.4% | 10.0%
CN(Cc1ccco1)S(=O)(=O)c1nnc(NC(=O)c2ccc(F)cc2)s1 | 0.0% | -9.4% | -4.4% | -8.7% | -11.1%
O=C(CSc1nc2c(c(=O)n1-c1ccc(F)cc1)SCC2)NCc1ccco1 | 39.8µM* | 1.1% | 12.9% | 0.8% | -3.2%
O=C(O)/C=C/C(=O)Nc1ccc(O)cc1 | ? | -5.0% | -4.1% | -9.7% | -9.0%
Cc1ccc(OCCNC(=O)/C=C/c2ccccc2)cc1C | 1.1% | 0.0% | -4.1% | 2.3% | 2.0%
Cc1c(C(=O)Oc2cccc3cccnc23)oc2ccccc12 | 2.7% | 1.5% | 39.8µM* | 65.1% | 3.6%
COc1cccc(C(=O)CN2CCN(S(=O)(=O)c3cccc([N+](=O)[O-])c3)CC2)c1 | 17.8µM* | -0.8% | 11.7% | 39.6% | 4.9%
O=C(/C=C/c1cccc([N+](=O)[O-])c1)NC(=S)Nc1cccc(NC(=O)c2ccccc2Cl)c1 | 8.3% | -2.7% | 13.4% | -4.3%[2.32 µM] | -5.2%
Cc1ccc(Nc2nc(N)nc(CN3CCCCCC3)n2)cc1 | 39.8µM* | 1.6% | -13.9% | -14.9% | 3.8%
O=C(OCCCc1cc2ccccc2c(=O)o1)c1ccccc1C(F)(F)F | 11.2µM* | . | 7.2% | 39.7% | 0.9%
